Bioassay records deposited in PubChem BioAssay by National Center for Advancing Translational Sciences (NCATS).
CHX counter – Cycloheximide Counterscreen for Small Molecule Inhibitors of Shiga Toxin; max response, %; cell reporter, cycloheximide protein synthesis inhibition counterscreen; 12% of 300,000 active; in the data active = max response mostly above about 13%, no sharp cut-off; inactive = mostly below about 14%; note: read at 38.3 µM for the half of the compounds with a filed dose; 0% is about no effect
HCMV antiviral – qHTS Assay for inhibitors of the human cytomegalovirus (HCMV) | HFF cells, HCMV-luciferase reporter, 72 h; stronger effect = lower value | 4.5% of 410,000 active | activity change, negative = inhibition, % at 57.5 µM; in the data active = activity change below about -60%; inconclusive = no clear call, values can overlap the other calls; inactive = above about -39%; note: % is set by controls: 0 for no effect and ±100 for the full control effect
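Luciferase read-out from HCMV-luciferase-infected HFFs (MOI 1 PFU/cell) 72 h post infection at 37C; compounds added after 16 h cell attachment; activity normalized between buffer-only basal and Salinomycin (10uM) inhibitor controls.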
Pf growth 48h – Primary qHTS for delayed death inhibitors of the malarial parasite plastid, 48 hour incubation | P. falciparum luciferase growth in erythrocytes, 48 h | Potency, µM (titrated, usually from 28.7 µM), inactives show at the top dose activity change, negative = inhibition, most hits filed as inhibitors | 5.9% of 310,000 active; note: potency is the fitted concentration of half-maximal effect; % is set by controls: 0 for no effect and ±100 for the full control effect
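Luminescence readout; reporter = integrated firefly luciferase in P. falciparum. RBC culture at 2% hematocrit, 0.1% parasitemia final, 37 C/5% CO2; decreased signal taken as growth inhibition.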
Pf growth 96h – Primary qHTS for delayed death inhibitors of the malarial parasite plastid, 96 hour incubation; P. falciparum luciferase reporter growth, 96 h; Potency, µM (top dose mostly 28.7 µM), for the others: top-dose activity change, negative = inhibition, usual class: inhibitors; 6.9% of 320,000 active; AID 504834, 2011; note: potency is the fitted concentration of half-maximal effect; % is set by controls: 0 for no effect and ±100 for the full control effect
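P. falciparum expressing integrated firefly luciferase, in erythrocytes at 2% hematocrit, 0.05% parasitemia, incubated with compounds 96 h at 37 C, 5% CO2. Growth inhibition read as loss of luminescence; two-generation exposure targets delayed-death apicoplast inhibitors.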
Shiga inhibitor – A qHTS for Small Molecule Inhibitors of Shiga Toxin | Vero cells, Shiga toxin protein synthesis inhibition reporter | inhibition, % at 38.7 µM | 9.2% of 290,000 active; in the data active = inhibition mostly above about 28%, no sharp cut-off; inactive = mostly below about 43%; note: 0% is about no effect
* = called active by the depositor; ? = inconclusive; . = no result given; [ ] = remark or other dose. Sampled rows, rich in hits. Any-hit rate of the full collection: about 20%. Unless noted, calls come from the whole dose curve; as a rule, active = well fitted inhibition curve with a large enough effect; inconclusive = small, poorly fitted or top-dose-only effect, or another doubt; inactive = no such curve, though single readings can be large or run the other way.

SMILES	CHX counter	HCMV antiviral	Pf growth 48h	Pf growth 96h	Shiga inhibitor
CC(O)c1nc2ccccc2n1Cc1ccccc1 (stereo unspecified)	-1	29	-27%	?	-10
COc1ccccc1NC(=O)Cc1csc(NC(=O)c2ccccc2)n1	7	-69*	12%	-18%	14
S=C(Nc1ccccc1)Nc1ccccc1-n1cccc1	22*	20	?	?	28
CN1CCC(Nc2ncc3ncnc(Nc4ccc(F)c(Cl)c4)c3n2)CC1	-2	.	1.7µM*	3.4µM*	-6
Cc1ccc(S(=O)(=O)N2CCCCC2)cc1NC(=O)c1cncc(Br)c1	.	-9	?	?	.
O=C(Cn1cc(C(F)(F)F)ccc1=O)NCc1ccc(F)cc1	29*	44	121%	135%	36*
COc1ccc(CNCC(O)(c2ccccc2)c2ccc(Cl)cc2)cc1 (stereo unspecified)	10	?	2.3µM*	2.3µM*	-2
CCOc1cc(/C=C2\SC(=S)N(Nc3ccccc3)C2=O)ccc1O	55*	-3	64%	-1%	62*
COc1ccc(CNC(=O)CN2C(=O)COc3ccc(S(=O)(=O)N4CCOCC4)cc32)cc1	14	-15	-11%	?	-3
COc1ccc(/C=C(/C(=O)NCc2ccccc2)c2ccccc2)cc1	4	-30	?	-16%	5
C=CCNC(=O)c1c(N)n(Cc2ccco2)c2nc3ccccc3nc12	-2	-6	30%	35%	-9
COc1cc(OC)c(OC)cc1CNCCc1cccc(F)c1	-4	-31	.	23%	11
O=[N+]([O-])c1ccc(N2CCN(S(=O)(=O)c3ccc(Cl)cc3)CC2)cc1NCc1cccnc1	1	-29	7.4µM*	?	-14
Cc1ccc(C(C(=O)NC2CCCCC2)N2CCN(C(=O)c3ccco3)CC2)cc1 (stereo unspecified)	0	83	12µM*	-24%	6
CC1=Nc2cc(C(=O)NCCCN3CCN(C)CC3)ccc2Sc2ccc(C)cc21	-3	-24	?	33%	11
OCCCn1c(-c2ccc(F)cc2)csc1=Nc1ccc(F)cc1	.	-8	.	.	.
COCc1cc(C)nc(OCC(=O)N/N=C/c2ccc(-c3cc([N+](=O)[O-])ccc3C)o2)c1C#N	-2	-25	-5%	14%	-11
O=C(CSc1nc2ccccc2[nH]1)c1c[nH]c2ccccc12	29*	0	5%	-2%	72*
COc1ccc2ccc3cccc[n+]3c2c1	.	12	.	.	.
Cc1[nH]c2ccc(C(=O)Nc3ccc(F)cc3)cc2c1C	.	0	.	.	.
CN(C)C(=O)COc1ncnc2sc(-c3ccccc3)cc12	28*	81	69%	78%	72*
CC(=O)N1CCc2cc(S(=O)(=O)Nc3cccc(C(F)(F)F)c3)ccc21	-4	?	.	35%	-17
CC(C)(CNC(=O)c1ccc(S(=O)(=O)Nc2ccc(Cl)cc2)cc1)N1CCOCC1	.	-14	?	-8%	.
O=C(c1ccc(F)cc1)N1CCCC(c2ccccc2)C1 (stereo unspecified)	-3	-11	2%	?	11
O=C1Nc2ccccc2C(=O)N2[C@H](c3ccccc3)[C@@H]3C(=O)N(Cc4ccccc4)C(=O)[C@@H]3[C@H]12	-2	-27	5%	-28%	-3
SMILES	CHX counter	HCMV antiviral	Pf growth 48h	Pf growth 96h	Shiga inhibitor
Cc1oc(C)c2c(=O)ccc3c(c12)OC(N)=C(C#N)C3c1ccc(F)cc1 (stereo unspecified)	9	-28	13µM*	-2%[5.75 µM]	6
O=C(CSC(=S)N1CCSCC1)c1ccccc1	27*	-9	440%	147%	93*
O=C(COc1ccc(Cl)cc1Cl)NC(=S)N1CCCc2ccccc21	43*	?	.	-5%	67*
CCCC(=O)NC(c1ccc(OCC)cc1)c1ccc(OC)c(OC)c1 (stereo unspecified)	1	-37	?	3%	-9
CSc1ccccc1C(=O)NCCOc1ccccc1C	-1	-17	?	-20%[1.15 µM]	2
COc1ccc(CN2CCN(c3ccccc3)CC2)c(C)c1C	-3	-19	.	-14%	-14
N#C/C(=C/Nc1ccccc1F)S(=O)(=O)c1ccc(Cl)cc1	8	-17	0%[0.00184 µM]	-8%	14
COc1ccc(OC)c(-c2cc(C3CCN(C(=O)OC(C)(C)C)CC3)[nH]n2)c1	15*	40	?	10µM*	44
Nc1c(C(=O)NCCN2CCOCC2)c2nc3ccccc3nc2n1Cc1ccco1	-3	-16	9.3µM*	?	-2
c1ccc(SCc2nc(-c3cccnc3)no2)cc1	36*	80	-50%	25%	108*
CCCn1c(NC(=O)c2ccccc2Br)nc2ccccc21	18*	-37	?	?	72
Cc1cc(NC(=O)COC(=O)c2ccccc2NCCO)no1	.	-11	.	.	.
Cc1nc2sc(-c3ccccc3)cc2c(=O)[nH]1	19*	64	.	131%	40
Cc1ccc(C(=O)N2CCN(CCNC(=O)C(=O)NCc3ccc(Cl)cc3)CC2)cc1	-6	27	-8%	?	-4
CN(C)S(=O)(=O)N1CCC(Oc2ccc(C(=O)NCCc3cscn3)cc2)CC1	-2	-13	10%	?	-5
Cc1cc(NC(=O)Cn2c(=O)n(Cc3ccccc3)c(=O)c3ccccc32)no1	7	-26	9.3µM*	0%	9
Cc1ccc(-c2nn(-c3ccccc3)c3[nH]c(=O)c(CNCCN(C)C)cc23)cc1	-1	.	4.7µM*	-10%	7
OC[C@@H]1CN(Cc2ccc(-c3ccccc3)cc2)C[C@H](n2cnc3c(NC4CCC4)ncnc32)O1	.	-88*	.	.	.
COCCCNc1nc(-c2ccncc2)nc2ccccc12	-3	14	?	40%	-2
CC(=O)Nc1ccc(NCc2cccs2)cc1	12	62	31%	?	28
CCC1C(c2ccccc2)NC(c2ccccc2)CC1(O)c1ccc(F)cc1 (stereo unspecified)	-1	-20	10µM*	?	0
Cc1ccc(CN2CN(S(=O)(=O)c3cccs3)c3nc4ccccc4nc32)cc1	91*	-19	?	66%	81*
Cc1cc(C)c(N=Cc2c(O)[nH]c(=O)[nH]c2=O)c(C)c1	4	32	-14%	3.3µM*	-6
Cc1sc2ncn(CC(=O)N3CCN(c4ccc(Cl)cc4)CC3)c(=O)c2c1S(=O)(=O)N1CCN(c2ncccn2)CC1	.	-18	.	.	.
COc1cccc(CNC(=O)C(C)n2ccc3cc(S(=O)(=O)N4CCCCCC4)ccc32)c1 (stereo unspecified)	4	?	7.4µM*	?	-12
COc1ccc(OCC(=O)Nc2nccs2)cc1	12	20	110%	30%	6
CCCN(S(=O)(=O)c1ccc(OCC)cc1)S(=O)(=O)c1cccs1	28*	-15	10µM*	?	37*
Cc1cccc(NC(=O)c2cc([N+](=O)[O-])ccc2NC2CCCCC2)c1	4	75	8.3µM*	?	25
COc1ccc(NC(=O)CSc2nnc3scc(-c4ccc(Cl)cc4)n23)cc1	.	-20	.	.	.
